# Measured values reported in paper PMC7862700, “An all-to-all approach to the identification of sequence-specific readers for epigenetic DNA modifications on cytosine”.
# How the values were obtained:
# Test in all cases: DAPPL (digital affinity profiling via proximity ligation, sequencing); 10 mM Tris-HCl pH 7.5, 50 mM NaCl, 1 mM DTT, 4% glycerol, room temperature, 30 min; GST-TFs on glutathione beads, 16-mer random dsDNA library, 0.1% formaldehyde crosslink after washing; high values mean tight binding
# FEV = biological target: T1, FEV (Homo sapiens, UniProt Q99581 1-238); conditions: protein: recombinant; tags: N-terminal GST; dsDNA, one strand shown
# T1 sequence: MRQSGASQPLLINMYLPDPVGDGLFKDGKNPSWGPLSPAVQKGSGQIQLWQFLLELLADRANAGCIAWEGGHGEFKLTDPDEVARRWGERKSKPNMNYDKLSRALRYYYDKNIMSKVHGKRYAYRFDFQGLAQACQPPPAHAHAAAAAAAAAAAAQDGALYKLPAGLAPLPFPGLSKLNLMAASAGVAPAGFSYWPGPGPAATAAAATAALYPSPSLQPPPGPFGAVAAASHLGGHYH
# In short: (§1)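 Human transcription factors carrying a GST fusion were produced in yeast, bound to glutathione beads, tagged with DNA barcodes and pooled together with a tag-only sample. Each pool was held with 200 nmole of a random double-stranded 16-mer DNA library in Tris/NaCl/DTT/glycerol buffer for 30 min at room temperature, then washed, crosslinked in 0.1% formaldehyde, proximity-ligated with BsaI/T4 ligase (1 h, 37 °C), PCR-amplified and sequenced on an Illumina NextSeq500. Binding signal is the read frequency of each hexamer for a given factor divided by its frequency in the tag-only sample.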
# ETV5 = ETV5 (Homo sapiens, UniProt P41161 1-510); conditions: protein: recombinant; tags: N-terminal GST; dsDNA, one strand shown
# In short: as §1
# HSF1 = HSF1 (Homo sapiens, UniProt Q00613 1-529); conditions: protein: recombinant; tags: N-terminal GST; chain copies: 3; dsDNA, one strand shown
# In short: as §1
# SPIC = biological target: T2, SPIC (Homo sapiens, UniProt Q8N5J4 1-248); conditions: protein: recombinant; tags: N-terminal GST; dsDNA, one strand shown
# T2 sequence: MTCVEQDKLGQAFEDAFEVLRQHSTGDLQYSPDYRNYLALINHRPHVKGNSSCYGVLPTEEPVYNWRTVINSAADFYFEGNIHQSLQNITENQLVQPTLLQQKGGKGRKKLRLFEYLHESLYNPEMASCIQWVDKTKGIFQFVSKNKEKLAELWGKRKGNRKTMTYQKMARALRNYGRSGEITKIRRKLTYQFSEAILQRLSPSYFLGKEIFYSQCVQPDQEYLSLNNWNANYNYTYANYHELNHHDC
# In short: as §1
# ELF4 = ELF4 (Homo sapiens, UniProt Q99607 1-663); conditions: protein: recombinant; tags: N-terminal GST; dsDNA, one strand shown
# In short: as §1
# ELK4 = biological target: T3, ELK4 (Homo sapiens, UniProt P28324-2 1-405); conditions: protein: recombinant; tags: N-terminal GST; dsDNA, one strand shown
# T3 sequence: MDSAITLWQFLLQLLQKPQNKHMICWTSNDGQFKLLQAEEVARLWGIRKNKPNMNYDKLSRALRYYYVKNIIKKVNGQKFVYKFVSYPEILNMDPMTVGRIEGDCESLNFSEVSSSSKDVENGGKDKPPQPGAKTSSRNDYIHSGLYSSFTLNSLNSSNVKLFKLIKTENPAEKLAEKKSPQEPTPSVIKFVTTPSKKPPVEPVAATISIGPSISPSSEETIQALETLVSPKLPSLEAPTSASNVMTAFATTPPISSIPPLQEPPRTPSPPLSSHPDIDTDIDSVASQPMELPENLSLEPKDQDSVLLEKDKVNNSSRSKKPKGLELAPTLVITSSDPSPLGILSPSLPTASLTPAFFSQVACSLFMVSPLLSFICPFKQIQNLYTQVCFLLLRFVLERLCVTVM
# In short: as §1
# ETV2 = biological target: T4, ETV2 (Homo sapiens, UniProt O00321 1-342); conditions: protein: recombinant; tags: N-terminal GST; dsDNA, one strand shown
# T4 sequence: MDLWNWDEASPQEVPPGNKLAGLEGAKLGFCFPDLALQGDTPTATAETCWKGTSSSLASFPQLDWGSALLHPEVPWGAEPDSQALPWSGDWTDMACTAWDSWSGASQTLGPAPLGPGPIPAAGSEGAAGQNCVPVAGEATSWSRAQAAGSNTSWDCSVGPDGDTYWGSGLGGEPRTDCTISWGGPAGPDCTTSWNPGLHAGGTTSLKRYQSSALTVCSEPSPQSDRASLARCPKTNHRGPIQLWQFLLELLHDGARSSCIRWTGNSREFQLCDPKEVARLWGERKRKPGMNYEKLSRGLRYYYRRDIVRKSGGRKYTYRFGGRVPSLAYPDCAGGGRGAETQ
# In short: as §1
# ELF3 = biological target: T5, ELF3 (Homo sapiens, UniProt P78545 1-371); conditions: protein: recombinant; tags: N-terminal GST; dsDNA, one strand shown
# T5 sequence: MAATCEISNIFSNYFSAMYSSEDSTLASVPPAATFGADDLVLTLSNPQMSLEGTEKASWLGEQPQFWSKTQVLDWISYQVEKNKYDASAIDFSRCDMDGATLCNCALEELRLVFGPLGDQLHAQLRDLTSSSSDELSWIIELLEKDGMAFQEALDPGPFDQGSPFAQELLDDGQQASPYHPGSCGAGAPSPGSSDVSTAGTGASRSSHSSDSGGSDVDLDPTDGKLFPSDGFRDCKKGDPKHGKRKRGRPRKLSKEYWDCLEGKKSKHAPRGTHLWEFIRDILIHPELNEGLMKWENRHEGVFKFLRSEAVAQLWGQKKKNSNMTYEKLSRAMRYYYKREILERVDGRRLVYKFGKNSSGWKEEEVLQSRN
# In short: as §1
# CRX = CRX (Homo sapiens, UniProt O43186 1-299); conditions: protein: recombinant; tags: N-terminal GST; dsDNA, one strand shown
# In short: as §1
# ETV1 = ETV1 (Homo sapiens, UniProt P50549 1-477); conditions: protein: recombinant; tags: N-terminal GST; dsDNA, one strand shown
# In short: as §1
# ERF = biological target: T6, ERF (Homo sapiens, UniProt P50548 1-548); conditions: protein: recombinant; tags: N-terminal GST; dsDNA, one strand shown
# T6 sequence: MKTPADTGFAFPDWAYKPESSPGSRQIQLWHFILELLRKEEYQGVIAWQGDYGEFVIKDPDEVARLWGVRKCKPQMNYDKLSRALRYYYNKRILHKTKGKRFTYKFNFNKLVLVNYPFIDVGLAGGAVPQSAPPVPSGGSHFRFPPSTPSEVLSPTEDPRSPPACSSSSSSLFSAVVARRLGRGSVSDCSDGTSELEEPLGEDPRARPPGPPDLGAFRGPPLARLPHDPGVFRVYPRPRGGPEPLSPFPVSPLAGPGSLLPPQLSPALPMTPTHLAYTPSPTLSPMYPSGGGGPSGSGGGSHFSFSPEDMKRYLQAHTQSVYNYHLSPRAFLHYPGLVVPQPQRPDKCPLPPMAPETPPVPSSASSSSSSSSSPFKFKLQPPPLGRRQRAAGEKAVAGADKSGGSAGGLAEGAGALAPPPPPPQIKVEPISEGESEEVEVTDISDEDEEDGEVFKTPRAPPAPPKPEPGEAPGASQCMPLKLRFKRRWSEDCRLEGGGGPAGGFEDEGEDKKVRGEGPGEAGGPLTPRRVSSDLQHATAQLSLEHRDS
# In short: as §1
# ETV3L = biological target: T7, ETV3L (Homo sapiens, UniProt Q6ZN32 1-361); conditions: protein: recombinant; tags: N-terminal GST; dsDNA, one strand shown
# T7 sequence: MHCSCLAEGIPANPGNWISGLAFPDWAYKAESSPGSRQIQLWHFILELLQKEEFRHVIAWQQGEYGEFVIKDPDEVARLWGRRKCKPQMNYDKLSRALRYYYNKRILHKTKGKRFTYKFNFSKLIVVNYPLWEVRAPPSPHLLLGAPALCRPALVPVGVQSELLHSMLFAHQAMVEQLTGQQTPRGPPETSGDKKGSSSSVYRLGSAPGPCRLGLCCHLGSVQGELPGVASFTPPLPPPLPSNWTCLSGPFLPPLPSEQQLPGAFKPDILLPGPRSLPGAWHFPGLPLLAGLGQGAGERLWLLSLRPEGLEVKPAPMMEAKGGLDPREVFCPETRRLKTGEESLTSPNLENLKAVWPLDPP
# In short: as §1
# ETS2 = biological target: T8, ETS2 (Homo sapiens, UniProt P15036 1-469); conditions: protein: recombinant; tags: N-terminal GST; dsDNA, one strand shown
# T8 sequence: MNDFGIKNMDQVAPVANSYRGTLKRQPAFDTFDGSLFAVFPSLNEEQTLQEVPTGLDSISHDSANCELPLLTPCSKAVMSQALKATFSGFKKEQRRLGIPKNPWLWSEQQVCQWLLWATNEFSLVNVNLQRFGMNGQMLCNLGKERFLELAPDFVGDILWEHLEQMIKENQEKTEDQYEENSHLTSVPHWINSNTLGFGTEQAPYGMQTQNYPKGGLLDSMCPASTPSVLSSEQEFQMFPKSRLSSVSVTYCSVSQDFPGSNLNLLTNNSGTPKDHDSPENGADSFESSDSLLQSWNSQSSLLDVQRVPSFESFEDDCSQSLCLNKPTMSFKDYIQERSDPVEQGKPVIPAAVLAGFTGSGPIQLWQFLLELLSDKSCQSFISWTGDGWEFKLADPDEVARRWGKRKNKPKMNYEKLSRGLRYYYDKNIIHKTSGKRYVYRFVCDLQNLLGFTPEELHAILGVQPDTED
# In short: as §1
# SPDEF = biological target: T9, SPDEF (Homo sapiens, UniProt O95238 1-335); conditions: protein: recombinant; tags: N-terminal GST; dsDNA, one strand shown
# T9 sequence: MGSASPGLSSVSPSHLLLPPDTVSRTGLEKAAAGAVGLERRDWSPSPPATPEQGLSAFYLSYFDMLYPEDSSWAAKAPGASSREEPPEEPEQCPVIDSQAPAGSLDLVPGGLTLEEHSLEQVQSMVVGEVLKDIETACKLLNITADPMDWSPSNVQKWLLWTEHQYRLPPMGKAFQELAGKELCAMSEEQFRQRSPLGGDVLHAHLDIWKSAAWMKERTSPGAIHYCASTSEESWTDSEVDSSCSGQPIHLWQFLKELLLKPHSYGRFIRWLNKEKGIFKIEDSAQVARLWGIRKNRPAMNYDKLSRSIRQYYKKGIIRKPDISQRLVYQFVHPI
# In short: as §1
# ETV7 = biological target: T10, ETV7 (Homo sapiens, UniProt Q9Y603 1-341); conditions: protein: recombinant; tags: N-terminal GST; dsDNA, one strand shown
# T10 sequence: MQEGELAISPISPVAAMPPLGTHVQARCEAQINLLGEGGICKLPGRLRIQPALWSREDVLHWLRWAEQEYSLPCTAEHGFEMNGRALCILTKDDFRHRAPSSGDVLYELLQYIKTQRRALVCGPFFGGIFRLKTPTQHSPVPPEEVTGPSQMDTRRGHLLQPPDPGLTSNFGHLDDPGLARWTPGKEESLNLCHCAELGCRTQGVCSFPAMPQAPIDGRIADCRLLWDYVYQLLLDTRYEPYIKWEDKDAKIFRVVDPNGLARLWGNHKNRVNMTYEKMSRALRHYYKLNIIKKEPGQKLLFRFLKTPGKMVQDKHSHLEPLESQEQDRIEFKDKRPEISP
# In short: as §1
# ELF5 = biological target: T11, ELF5 (Homo sapiens, UniProt Q9UKW6-2 1-255); conditions: protein: recombinant; tags: N-terminal GST; dsDNA, one strand shown
# T11 sequence: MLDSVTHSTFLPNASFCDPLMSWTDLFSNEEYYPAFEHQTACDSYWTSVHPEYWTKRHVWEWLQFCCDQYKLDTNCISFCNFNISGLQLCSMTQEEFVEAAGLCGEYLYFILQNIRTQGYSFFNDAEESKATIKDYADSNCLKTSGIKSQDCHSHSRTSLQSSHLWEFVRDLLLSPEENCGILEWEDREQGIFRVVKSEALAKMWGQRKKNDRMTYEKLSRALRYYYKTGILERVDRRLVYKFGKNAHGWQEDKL
# In short: as §1
# ETV3 = biological target: T12, ETV3 (Homo sapiens, UniProt P41162-2 1-143); conditions: protein: recombinant; tags: N-terminal GST; dsDNA, one strand shown
# T12 sequence: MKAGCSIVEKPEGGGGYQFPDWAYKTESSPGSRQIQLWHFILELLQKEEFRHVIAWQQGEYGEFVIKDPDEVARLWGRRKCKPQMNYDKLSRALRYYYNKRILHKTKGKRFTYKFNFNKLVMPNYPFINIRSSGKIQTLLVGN
# In short: as §1
# ETV6 = ETV6 (Homo sapiens, UniProt P41212 1-452); conditions: protein: recombinant; tags: N-terminal GST; dsDNA, one strand shown
# In short: as §1
# ETV6, sequence (P41212 whole entry): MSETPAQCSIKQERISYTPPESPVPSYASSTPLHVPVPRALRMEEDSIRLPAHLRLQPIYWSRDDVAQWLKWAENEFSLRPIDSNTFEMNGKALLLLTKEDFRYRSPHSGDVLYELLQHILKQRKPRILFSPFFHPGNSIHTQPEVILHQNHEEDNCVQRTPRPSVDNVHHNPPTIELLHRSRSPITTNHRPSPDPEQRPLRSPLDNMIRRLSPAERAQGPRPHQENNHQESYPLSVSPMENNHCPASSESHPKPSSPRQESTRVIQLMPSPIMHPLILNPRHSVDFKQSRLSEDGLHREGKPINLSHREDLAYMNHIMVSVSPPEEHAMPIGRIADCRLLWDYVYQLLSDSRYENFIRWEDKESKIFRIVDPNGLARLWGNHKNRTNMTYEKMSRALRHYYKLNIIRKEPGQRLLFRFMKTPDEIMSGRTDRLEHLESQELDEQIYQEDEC
# ETV5, sequence (P41161 whole entry): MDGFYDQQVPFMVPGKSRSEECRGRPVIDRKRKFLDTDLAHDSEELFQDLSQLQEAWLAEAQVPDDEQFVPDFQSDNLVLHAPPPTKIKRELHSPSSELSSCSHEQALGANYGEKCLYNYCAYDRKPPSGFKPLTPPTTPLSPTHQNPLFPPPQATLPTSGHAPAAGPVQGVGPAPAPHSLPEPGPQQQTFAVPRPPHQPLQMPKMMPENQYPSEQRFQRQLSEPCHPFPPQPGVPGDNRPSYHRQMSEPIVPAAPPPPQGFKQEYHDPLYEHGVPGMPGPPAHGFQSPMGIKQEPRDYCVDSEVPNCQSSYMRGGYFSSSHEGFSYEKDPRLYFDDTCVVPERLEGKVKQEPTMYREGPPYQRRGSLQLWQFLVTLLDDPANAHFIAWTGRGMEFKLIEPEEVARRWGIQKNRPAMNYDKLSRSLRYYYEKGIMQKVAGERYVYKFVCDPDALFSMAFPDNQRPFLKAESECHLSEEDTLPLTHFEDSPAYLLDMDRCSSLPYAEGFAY
# ELF4, sequence (Q99607 whole entry): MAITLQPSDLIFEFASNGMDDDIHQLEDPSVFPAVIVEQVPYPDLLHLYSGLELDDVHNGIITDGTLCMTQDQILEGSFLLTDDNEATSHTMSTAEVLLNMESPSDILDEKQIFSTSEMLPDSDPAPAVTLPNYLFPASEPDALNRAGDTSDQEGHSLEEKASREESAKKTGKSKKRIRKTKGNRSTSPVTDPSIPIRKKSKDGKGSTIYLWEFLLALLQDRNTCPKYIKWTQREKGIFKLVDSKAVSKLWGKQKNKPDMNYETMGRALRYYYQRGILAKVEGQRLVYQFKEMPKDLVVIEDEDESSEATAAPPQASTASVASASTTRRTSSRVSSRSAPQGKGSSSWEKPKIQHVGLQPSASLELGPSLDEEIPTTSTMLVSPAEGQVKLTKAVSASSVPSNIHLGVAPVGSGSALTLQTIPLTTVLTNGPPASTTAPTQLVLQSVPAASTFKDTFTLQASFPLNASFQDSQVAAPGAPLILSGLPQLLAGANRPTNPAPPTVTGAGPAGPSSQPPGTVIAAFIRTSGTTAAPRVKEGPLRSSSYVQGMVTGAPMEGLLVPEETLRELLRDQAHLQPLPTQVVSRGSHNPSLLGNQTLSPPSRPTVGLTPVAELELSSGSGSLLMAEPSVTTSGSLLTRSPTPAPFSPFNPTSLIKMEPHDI
# HSF1, sequence (Q00613 whole entry): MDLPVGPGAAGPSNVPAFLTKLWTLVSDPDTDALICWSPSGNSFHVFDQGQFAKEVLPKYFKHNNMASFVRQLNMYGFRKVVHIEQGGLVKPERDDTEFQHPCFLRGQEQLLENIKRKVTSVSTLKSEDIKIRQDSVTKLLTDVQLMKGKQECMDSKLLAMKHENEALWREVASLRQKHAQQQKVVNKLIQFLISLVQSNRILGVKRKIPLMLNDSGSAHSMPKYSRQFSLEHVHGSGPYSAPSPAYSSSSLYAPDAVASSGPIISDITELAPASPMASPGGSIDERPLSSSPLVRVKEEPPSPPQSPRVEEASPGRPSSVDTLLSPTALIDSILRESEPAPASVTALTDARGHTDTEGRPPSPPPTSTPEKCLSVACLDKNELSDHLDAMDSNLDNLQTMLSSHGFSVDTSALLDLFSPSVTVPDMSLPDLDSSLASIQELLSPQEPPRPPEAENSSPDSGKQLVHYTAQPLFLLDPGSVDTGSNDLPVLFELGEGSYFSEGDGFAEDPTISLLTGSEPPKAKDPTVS
# ETV1, sequence (P50549 whole entry): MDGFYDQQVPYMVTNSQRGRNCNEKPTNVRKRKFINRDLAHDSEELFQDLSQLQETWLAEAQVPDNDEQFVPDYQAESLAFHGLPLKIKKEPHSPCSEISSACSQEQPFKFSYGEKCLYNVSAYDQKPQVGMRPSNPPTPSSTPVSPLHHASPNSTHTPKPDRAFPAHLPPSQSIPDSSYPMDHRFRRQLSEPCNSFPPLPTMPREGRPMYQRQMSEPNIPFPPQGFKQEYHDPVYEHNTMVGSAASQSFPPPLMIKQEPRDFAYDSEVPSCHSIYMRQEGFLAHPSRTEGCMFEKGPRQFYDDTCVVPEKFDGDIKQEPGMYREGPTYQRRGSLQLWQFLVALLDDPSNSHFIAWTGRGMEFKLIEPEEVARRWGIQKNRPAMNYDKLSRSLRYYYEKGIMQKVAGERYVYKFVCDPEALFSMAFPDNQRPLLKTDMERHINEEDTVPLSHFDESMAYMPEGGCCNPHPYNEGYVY
# CRX, sequence (O43186 whole entry): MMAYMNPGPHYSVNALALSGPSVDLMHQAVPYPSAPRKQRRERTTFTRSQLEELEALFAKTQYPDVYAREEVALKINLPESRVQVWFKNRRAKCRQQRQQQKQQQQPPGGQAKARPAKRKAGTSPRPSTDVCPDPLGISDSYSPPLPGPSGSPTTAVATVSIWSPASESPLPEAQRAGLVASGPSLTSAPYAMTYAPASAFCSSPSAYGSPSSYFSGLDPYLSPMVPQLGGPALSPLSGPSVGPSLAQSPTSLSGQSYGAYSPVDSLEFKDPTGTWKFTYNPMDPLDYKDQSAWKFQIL
sequence,measurement,setting,value
AACCCG,binding signal,FEV,"1.44 fold enrichment (6-mer frequency, TF over GST control)"
same,binding signal,ETV5,"1.51 fold enrichment (6-mer frequency, TF over GST control)"
same,binding signal,HSF1,"1.07 fold enrichment (6-mer frequency, TF over GST control)"
same,binding signal,SPIC,"1.47 fold enrichment (6-mer frequency, TF over GST control)"
same,binding signal,ELF4,"1.51 fold enrichment (6-mer frequency, TF over GST control)"
same,binding signal,ELK4,"1.26 fold enrichment (6-mer frequency, TF over GST control)"
same,binding signal,ETV2,"1.47 fold enrichment (6-mer frequency, TF over GST control)"
same,binding signal,ELF3,"1.6 fold enrichment (6-mer frequency, TF over GST control)"
same,binding signal,CRX,"1.2 fold enrichment (6-mer frequency, TF over GST control)"
same,binding signal,ETV1,"1.58 fold enrichment (6-mer frequency, TF over GST control)"
same,binding signal,ERF,"1.42 fold enrichment (6-mer frequency, TF over GST control)"
same,binding signal,ETV3L,"1.34 fold enrichment (6-mer frequency, TF over GST control)"
same,binding signal,ETS2,"1.45 fold enrichment (6-mer frequency, TF over GST control)"
same,binding signal,SPDEF,"1.63 fold enrichment (6-mer frequency, TF over GST control)"
same,binding signal,ETV7,"1.47 fold enrichment (6-mer frequency, TF over GST control)"
same,binding signal,ELF5,"1.52 fold enrichment (6-mer frequency, TF over GST control)"
same,binding signal,ETV3,"1.57 fold enrichment (6-mer frequency, TF over GST control)"
same,binding signal,ETV6,"1.5 fold enrichment (6-mer frequency, TF over GST control)"
